# According to PubChem BioAssay (Tox21):
# Where “and” joins values, the source holds several entries; their conditions need not be identical. Identical values can stand only once. Records with an inconclusive call do not appear. A call without a number means that no potency is given here. Where a structure was tested more than once in an assay, its records may differ in their call. Calls of active or inactive are those of the source. Unless noted, the call rests on the fitted dose curve; in most records, active means well fitted curve in the direction sought with a large enough effect in the repeat runs; inconclusive means weak or mixed curves; inactive means no such curve, though single readings can be large; an effect the other way counts as inactive or inconclusive.
# Assays:
# [1] = qHTS assay to identify aromatase inhibitors - cell viability counter screen (AID 743084);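 further: cells stimulated with testosterone during compound exposure; nearly all actives have a fitted effect of over 55% in size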; further: potency means the concentration at half of the fitted maximal effect
# [2] = target: Aryl hydrocarbon receptor (Homo sapiens) (UniProt P35869); assay: qHTS assay to identify small molecule that activate the aryl hydrocarbon receptor (AhR) signaling pathway (AID 743085);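 further: HG2L7.5c1 human HepG2 liver cells with stably integrated DRE-driven firefly reporter; series mostly up to about 70 µM; nearly all actives have a fitted effect of over 15% in size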
# Chain of Aryl hydrocarbon receptor (Homo sapiens) (P35869 whole entry, looked up): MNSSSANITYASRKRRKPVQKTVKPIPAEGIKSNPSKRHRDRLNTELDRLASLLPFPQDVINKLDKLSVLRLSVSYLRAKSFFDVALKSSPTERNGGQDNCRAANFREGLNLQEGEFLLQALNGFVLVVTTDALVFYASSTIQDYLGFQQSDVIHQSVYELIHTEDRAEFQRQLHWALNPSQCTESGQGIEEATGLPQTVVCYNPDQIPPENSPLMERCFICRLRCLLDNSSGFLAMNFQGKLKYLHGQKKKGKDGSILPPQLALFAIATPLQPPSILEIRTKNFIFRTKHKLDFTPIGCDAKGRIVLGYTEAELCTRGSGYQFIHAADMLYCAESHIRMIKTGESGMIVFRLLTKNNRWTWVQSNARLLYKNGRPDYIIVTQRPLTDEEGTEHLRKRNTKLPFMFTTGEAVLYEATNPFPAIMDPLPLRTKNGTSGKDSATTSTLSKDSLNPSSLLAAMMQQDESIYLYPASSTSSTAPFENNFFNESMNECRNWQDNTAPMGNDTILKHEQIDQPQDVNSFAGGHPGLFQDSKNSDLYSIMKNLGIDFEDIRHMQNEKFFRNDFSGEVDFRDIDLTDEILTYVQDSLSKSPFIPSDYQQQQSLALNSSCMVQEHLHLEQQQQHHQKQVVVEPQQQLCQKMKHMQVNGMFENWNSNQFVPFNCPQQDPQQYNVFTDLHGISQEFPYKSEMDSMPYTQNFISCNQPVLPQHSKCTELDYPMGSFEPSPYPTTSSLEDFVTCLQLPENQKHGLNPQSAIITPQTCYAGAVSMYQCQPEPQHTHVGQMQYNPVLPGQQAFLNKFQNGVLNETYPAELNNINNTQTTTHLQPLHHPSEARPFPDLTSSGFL
# Method in brief: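 Luminescence read-out: ONE-Glo reagent, 30 min at room temperature, in HG2L7.5c1 HepG2 reporter cells treated 24 h at 37C. Viability was measured beforehand by CellTiter-Fluor fluorescence after 30 min at 37C.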
# [3] = target: Peroxisome proliferator-activated receptor gamma (Homo sapiens) (UniProt P37231); assay: qHTS assay to identify small molecule agonists of the peroxisome proliferator-activated receptor gamma (PPARg) signaling pathway (AID 743094; active means well fitted activation curve with a large enough effect in the signal ratio in the repeat runs, not every such curve was filed as active; the % refers to the signal ratio)
# Chain of Peroxisome proliferator-activated receptor gamma (Homo sapiens) (P37231 whole entry, looked up): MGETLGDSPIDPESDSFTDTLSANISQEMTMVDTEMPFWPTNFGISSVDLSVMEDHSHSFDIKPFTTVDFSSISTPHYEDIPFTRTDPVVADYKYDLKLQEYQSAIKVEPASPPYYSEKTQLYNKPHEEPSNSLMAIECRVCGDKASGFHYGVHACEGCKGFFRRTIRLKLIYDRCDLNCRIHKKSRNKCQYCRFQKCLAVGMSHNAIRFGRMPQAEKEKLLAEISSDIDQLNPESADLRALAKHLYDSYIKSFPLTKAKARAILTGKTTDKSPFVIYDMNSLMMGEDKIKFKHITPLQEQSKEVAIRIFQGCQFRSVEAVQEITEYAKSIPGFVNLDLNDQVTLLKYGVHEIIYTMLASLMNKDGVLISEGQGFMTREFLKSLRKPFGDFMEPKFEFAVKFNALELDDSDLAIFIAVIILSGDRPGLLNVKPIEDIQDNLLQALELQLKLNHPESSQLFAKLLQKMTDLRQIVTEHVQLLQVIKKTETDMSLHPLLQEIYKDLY
# Method in brief: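 Compounds dissolved in DMSO were added to PPARg UAS-bla HEK293H cells for 17 h at 37C, and reporter expression was quantified by fluorescence intensity after 1 h with LiveBLAzer B/G FRET substrate.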
# [4] = target: Peroxisome proliferator-activated receptor gamma (Homo sapiens) (UniProt P37231); assay: qHTS assay to identify small molecule antagonists of the peroxisome proliferator-activated receptor gamma (PPARg) signaling pathway (AID 743191; calls by dose curve; further: nearly all actives have a fitted effect of over 30% in size; further: potency means the concentration at half of the fitted maximal effect)
# Method in brief: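 GeneBLAzer PPARg UAS-bla HEK293H cells carrying a UAS-driven beta-lactamase reporter were plated at 3000 cells/well, preincubated 5 h at 37C, then given compound for 17 h at 37C; LiveBLAzer B/G FRET substrate was read after 1 h at room temperature.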
# [5] = qHTS assay to identify small molecule antagonists of the peroxisome proliferator-activated receptor gamma (PPARg) signaling pathway - cell viability counter screen (AID 743194); conditions: Potency: co-treated with 50 nM rosiglitazone unless noted; further: nearly all actives have a fitted effect of over 55% in size; further: potency means the concentration at half of the fitted maximal effect
# Method in brief: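 PPARg-UAS-bla HEK293H cells were plated, rested 5 h at 37 C, then treated with compounds plus rosiglitazone (50 nM final) for 17 h at 37 C; viability was then read by CellTiter-Glo luminescence after 30 min at room temperature.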
# [6] = qHTS assay for small molecule agonists of the antioxidant response element (ARE) signaling pathway (AID 743202; active means well fitted activation curve with a large enough effect in the signal ratio in the repeat runs, not every such curve was filed as active; the % refers to the signal ratio; further: potency means the concentration at half of the fitted maximal effect)
# Method in brief: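 Compounds delivered in DMSO to ARE-bla HepG2 cells (2,000 cells/well, pre-incubated 5 h) and left 16 h at 37 C. LiveBLAzer B/G FRET substrate then added for 2 h at RT before fluorescence reading.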
# [7] = qHTS assay for small molecule agonists of the antioxidant response element (ARE) signaling pathway - cell viability counter screen (AID 743203; calls by dose curve; further: nearly all actives have a fitted effect of over 55% in size; further: potency means the concentration at half of the fitted maximal effect)
# Method in brief: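 Following 16 hrs of compound treatment at 37C, HepG2 cells with an ARE-controlled beta-lactamase gene were lysed with CellTiter-Glo. Luminescence was read after 30 min at room temperature.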
# [8] = qHTS assay for small molecule activators of the heat shock response signaling pathway - cell viability counter screen (AID 743209); further: nearly all actives have a fitted effect of over 50% in size; further: potency means the concentration at half of the fitted maximal effect
# Method in brief: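 Readout: CellTiter-Glo luminescence, 30 min at room temperature. System: HSE-bla HeLa cells, 1500/well, plated overnight. Treatment: compounds in DMSO, 5 h at 37 C.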
# [9] = qHTS assay for small molecule activators of the heat shock response signaling pathway (AID 743210; active means well fitted activation curve with a large enough effect in the signal ratio in the repeat runs, with a control signal flat, not every such curve was filed as active; the % refers to the signal ratio;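 further: HeLa cells with beta-lactamase reporter driven by heat shock elements; series mostly up to about 63 µM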)
# Method in brief: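 Reporter gene assay: HeLa cells stably bearing an HSE-bla construct, compound treatment 5 h at 37 C, LiveBLAzer substrate 2.5 h at RT, fluorescence intensity.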
# [10] = qHTS assay to identify small molecule agonists of the peroxisome proliferator-activated receptor delta (PPARd) signaling pathway - cell viability counter screen (AID 743211); further: nearly all actives have a fitted effect of over 55% in size
# Method in brief: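 Read-out: CellTiter-Glo luminescence, 30 min RT, measured in the same wells as the beta-lactamase reporter. Cells: GeneBLAzer PPAR delta UAS-bla HEK293H, 3000 cells/well, compound exposure 17 h at 37C.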
# [11] = qHTS assay to identify small molecule antagonists of the peroxisome proliferator-activated receptor delta (PPARd) signaling pathway - cell viability counter screen (AID 743213); further: nearly all actives have a fitted effect of over 50% in size; further: potency means the concentration at half of the fitted maximal effect
# Method in brief: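 HEK293H cells with the PPARd UAS-bla reporter, co-treated 17 h at 37 C with compounds and L165041 (300 nM final), were lysed with CellTiter-Glo. Luminescence indicated viable cell content.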
# [12] = target: Peroxisome proliferator-activated receptor delta (Homo sapiens) (UniProt Q03181); assay: qHTS assay to identify small molecule antagonists of the peroxisome proliferator-activated receptor delta (PPARd) signaling pathway (AID 743215; active means well fitted inhibition curve with a large enough effect in the signal ratio in the repeat runs, not every such curve was filed as active; the % refers to the signal ratio;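 further: cells stimulated with agonist L165041 at 300 nM final during compound exposure; series mostly up to about 62 µM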)
# Chain of Peroxisome proliferator-activated receptor delta (Homo sapiens) (Q03181 whole entry, looked up): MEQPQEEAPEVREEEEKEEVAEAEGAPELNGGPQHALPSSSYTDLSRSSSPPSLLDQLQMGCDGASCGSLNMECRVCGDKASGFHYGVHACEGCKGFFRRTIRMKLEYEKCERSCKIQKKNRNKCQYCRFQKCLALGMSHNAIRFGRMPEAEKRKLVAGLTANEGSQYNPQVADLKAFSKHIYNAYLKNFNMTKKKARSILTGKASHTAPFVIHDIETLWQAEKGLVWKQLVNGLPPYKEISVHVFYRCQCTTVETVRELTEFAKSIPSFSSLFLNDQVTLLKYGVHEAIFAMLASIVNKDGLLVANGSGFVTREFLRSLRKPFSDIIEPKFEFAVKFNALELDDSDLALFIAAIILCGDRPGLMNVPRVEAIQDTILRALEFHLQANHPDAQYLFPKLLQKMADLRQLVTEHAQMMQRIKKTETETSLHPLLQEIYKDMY
# Method in brief: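 HEK293H UAS-bla, PPARd; agonist L165041 300 nM final with cpd in DMSO; 37 C 17 h; FRET substrate, RT 2 h; fluorescence intensity.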
# [13] = qHTS assay to identify small molecule agonists of the farnesoid-X-receptor (FXR) signaling pathway - cell viability counter screen (AID 743218); further: nearly all actives have a fitted effect of over 45% in size; further: potency means the concentration at half of the fitted maximal effect
# Method in brief: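 Parallel cytotoxicity test: compound-treated (16 h, 37 C) HEK 293T FXR-bla reporter cells were lysed with CellTiter-Glo and luminescence recorded.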
# [14] = qHTS assay to identify small molecule antagonists of the farnesoid-X-receptor (FXR) signaling pathway - cell viability counter screen (AID 743221; active means well fitted cell-killing curve with a large enough effect in the repeat runs, not every such curve was filed as active; further: nearly all actives have a fitted effect of over 50% in size; further: potency means the concentration at half of the fitted maximal effect)
# Method in brief: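 HEK 293T FXR-bla cells, 5 h pre-incubation; compound + CDCA 50 uM final, 16 h, 37 C; beta-lactamase FRET read first, then CellTiter-Glo luminescence, 30 min RT.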
# [15] = target: Peroxisome proliferator-activated receptor delta (Homo sapiens) (UniProt Q03181); assay: qHTS assay to identify small molecule agonists of the peroxisome proliferator-activated receptor delta (PPARd) signaling pathway (AID 743212; calls by dose curve)
# Method in brief: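 A PPARd-bla HEK293H line with beta-lactamase under an Upstream Activator Sequence is treated with compounds at 37 C. Substrate loading for 2 h at room temperature precedes the fluorescence measurement.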
# [16] = target: Bile acid receptor (Homo sapiens) (UniProt Q96RI1); assay: qHTS assay to identify small molecule antagonists of the farnesoid-X-receptor (FXR) signaling pathway (AID 743217; active means well fitted inhibition curve with a large enough effect in the signal ratio in the repeat runs, not every such curve was filed as active; the % refers to the signal ratio)
# Chain of Bile acid receptor (Homo sapiens) (Q96RI1 whole entry, looked up): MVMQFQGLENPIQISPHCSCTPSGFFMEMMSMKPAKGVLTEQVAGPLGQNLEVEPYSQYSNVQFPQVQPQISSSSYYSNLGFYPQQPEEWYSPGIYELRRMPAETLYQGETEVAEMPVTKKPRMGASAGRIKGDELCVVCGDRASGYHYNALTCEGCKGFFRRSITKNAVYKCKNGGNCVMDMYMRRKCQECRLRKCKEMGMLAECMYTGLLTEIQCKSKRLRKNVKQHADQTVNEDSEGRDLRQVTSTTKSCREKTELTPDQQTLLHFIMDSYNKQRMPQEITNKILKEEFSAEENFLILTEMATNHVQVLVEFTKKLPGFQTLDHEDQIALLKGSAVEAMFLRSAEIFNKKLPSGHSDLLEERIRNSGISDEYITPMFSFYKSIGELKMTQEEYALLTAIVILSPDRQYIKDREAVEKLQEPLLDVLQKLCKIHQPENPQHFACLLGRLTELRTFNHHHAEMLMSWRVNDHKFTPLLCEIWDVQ
# Method in brief: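 GeneBLAzer FXR-UAS-bla HEK 293T, CDCA-stimulated (50 uM final). Compound treatment 16 h, 37 °C. Detection: beta-lactamase cleavage of B/G FRET substrate, fluorescence.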
# [17] = target: Bile acid receptor (Homo sapiens) (UniProt Q96RI1); assay: qHTS assay to identify small molecule agonists of the farnesoid-X-receptor (FXR) signaling pathway (AID 743220; active means well fitted activation curve with a large enough effect in the signal ratio in the repeat runs, not every such curve was filed as active; the % refers to the signal ratio)
# Method in brief: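 Beta-lactamase reporter under UAS control in GeneBLAzer FXR HEK 293T cells (5000/well) measured with LiveBLAzer FRET substrate after 2 h at room temperature. Compound exposure lasted 16 h at 37C.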
# [18] = target: Vitamin D3 receptor (Homo sapiens) (UniProt P11473); assay: qHTS assay to identify small molecule agonists of the vitamin D receptor (VDR) signaling pathway (AID 743222; calls by dose curve)
# Chain of Vitamin D3 receptor (Homo sapiens) (P11473 whole entry, looked up): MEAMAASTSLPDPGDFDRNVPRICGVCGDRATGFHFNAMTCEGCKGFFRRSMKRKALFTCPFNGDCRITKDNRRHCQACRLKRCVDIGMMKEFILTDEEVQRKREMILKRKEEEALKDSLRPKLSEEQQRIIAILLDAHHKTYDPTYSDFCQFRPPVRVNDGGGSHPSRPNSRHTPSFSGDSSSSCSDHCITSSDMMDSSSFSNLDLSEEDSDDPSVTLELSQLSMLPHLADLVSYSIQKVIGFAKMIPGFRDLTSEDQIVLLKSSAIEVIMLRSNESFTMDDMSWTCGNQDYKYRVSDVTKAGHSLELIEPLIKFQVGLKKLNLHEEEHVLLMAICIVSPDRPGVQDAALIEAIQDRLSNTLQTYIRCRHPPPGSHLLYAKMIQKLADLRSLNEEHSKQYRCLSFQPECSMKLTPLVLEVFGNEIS
# Method in brief: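 In VDR-bla cells, compound-induced beta-lactamase expression is quantified by FRET substrate fluorescence. Treatment lasts 16 h at 37C; substrate develops 2 h at room temperature.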
# [19] = target: Vitamin D3 receptor (Homo sapiens) (UniProt P11473); assay: qHTS assay to identify small molecule antagonists of the vitamin D receptor (VDR) signaling pathway (AID 743223; active means well fitted inhibition curve with a large enough effect in the signal ratio in the repeat runs, not every such curve was filed as active; the % refers to the signal ratio)
# Method in brief: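 Beta-lactamase reporter read-out: FRET substrate fluorescence after 2 h at room temperature, following 16 h exposure of VDR-bla cells to test compound plus 3 nM (final) 1alpha,25-dihydroxyvitamin D3 agonist at 37C.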
# [20] = qHTS assay to identify small molecule that activate the aryl hydrocarbon receptor (AhR) signaling pathway - cell viability counter screen (AID 743086); further: nearly all actives have a fitted effect of over 45% in size; further: potency means the concentration at half of the fitted maximal effect
# Method in brief: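 HepG2-AhR-luc (HG2L7.5c1) cells, 4000/well, were preincubated 5 h at 37C, exposed to compound in qHTS format for 24 hr at 37C, then given CellTiter-Fluor for 30 min; viability was read as fluorescence in the reporter wells.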
SMILES,Potency [1],Potency [2],Potency [3],Potency [4],Potency [5],Potency [6],Potency [7],Potency [8],Potency [9],Potency [10],Potency [11],Potency [12],Potency [13],Potency [14],Potency [15],Potency [16],Potency [17],Potency [18],Potency [19],Potency [20]
CCNc1nc(NC(C)C(C)C)nc(SC)n1 (stereo unspecified),inactive,inactive,inactive,inactive,inactive,inactive,inactive,inactive,inactive,inactive,inactive,inactive,inactive,inactive,–,–,–,–,–,–
CCNS(=O)(=O)C(F)(F)C(F)(F)C(F)(F)C(F)(F)C(F)(F)C(F)(F)C(F)(F)C(F)(F)F,inactive,inactive,–,inactive,inactive,–,–,inactive,–,inactive,inactive,inactive,inactive,inactive,inactive,inactive,inactive,inactive,inactive,–
ClSC(Cl)(Cl)Cl,inactive,inactive,inactive,inactive,inactive,inactive,inactive,inactive,inactive,inactive,–,inactive,–,inactive,inactive,–,–,–,–,–
CCN(CC)C(=S)S,8.71 µM (active) and 7.65 µM (active) and 4.86 µM (active),inactive,–,inactive,inactive,–,inactive,6.98 µM (active) and 2.75 µM (active),–,–,inactive and 6.13 µM (active) and 3.47 µM (active),–,12.4 µM (active),22.1 µM (active) and 4.87 µM (active) and 7.76 µM (active),–,–,–,inactive,–,–
CSC1=N[C@@](C)(c2ccccc2)C(=O)N1Nc1ccccc1,inactive,inactive,–,–,–,–,inactive,inactive,inactive,–,inactive,–,–,inactive,inactive,–,–,inactive,inactive,inactive
CC1CCCC1,inactive,inactive,–,21.5 µM (active),inactive,–,inactive,12.1 µM (active),–,inactive,–,inactive,inactive,inactive,inactive,–,–,inactive,inactive,–
[F][Sn]([c]1ccccc1)([c]1ccccc1)[c]1ccccc1,3.06 µM (active),inactive,–,–,0.616 µM (active),–,0.344 µM (active),–,–,–,0.977 µM (active),–,0.977 µM (active),1.55 µM (active),–,–,–,inactive,–,3.86 µM (active)
C[C@]12C/C(=C/O)C(=O)C[C@@H]1CC[C@@H]1[C@@H]2CC[C@@]2(C)[C@H]1CC[C@]2(C)O,inactive,inactive,–,–,inactive,5.96 µM (active),inactive,inactive,–,–,inactive,–,–,inactive,–,–,–,–,inactive,–
CCCCn1cc[n+](C)c1.[Cl][Fe-]([Cl])([Cl])[Cl],inactive,inactive,–,–,–,–,inactive,inactive,–,inactive,inactive,–,inactive,inactive,–,–,–,–,–,inactive
CC1(C)[C@H](/C=C2\CCSC2=O)[C@@H]1C(=O)OCc1coc(Cc2ccccc2)c1,inactive,inactive,–,–,inactive,–,–,inactive,–,–,inactive,–,inactive,inactive,–,–,–,–,–,inactive
